Screens: PubChem, National Center for Advancing Translational Sciences (NCATS)
ATXN2 expr inh – inhibitors of ATXN2 expression. Potency, µM (highest dose often 57 µM), inactives show top-dose activity change, negative = inhibition, most hits filed as inhibitors. AID 1745845. HEK-293 ATXN2-luciferase reporter, luminescence, 24 h. 0.72% of 360,000 active; also: % is scaled to controls: 0 for no effect and ±100 for the full control effect; nearly all actives have a fitted effect of over 55% in size
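ATXN2-luciferase reporter cells (luciferase flanked by upstream and downstream ATXN2 gene portions) were treated 24 h at 37 °C with compounds at up to 57 uM. SteadyGlo luminescence gave expression; GF-AFC fluorescence gave viability.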
HepG2 tox – kills HepG2 cells in TGF-b inhibitor counter-screen; Potency, µM (top dose mostly 46.1 µM), for the others: at the top dose activity change, negative = cytotoxicity, usual class: cytotoxic; 0.76% of 410,000 active; HepG2 CAGA-GFP viability, ATP luminescence, 18 h
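HepG2 CAGA-GFP cells (1000/well, DMEM with 1% FBS) received compound, then TGF-beta at 500 pg/mL final, and were incubated 18 hours at 37 degrees C. Viability was read by CellTiter-Glo luminescence. Media-only wells were set as complete cell-killing and DMSO as no toxicity.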
Gal4-VP16 FLuc – counter-screen for ROR gamma inhibitors: Gal4-VP16 reporter. 3.5% of 310,000 active. Drosophila S2 Gal4-VP16 UAS-luciferase, luminescence, 20 h. Potency, µM (titrated, usually from 53.6 µM), for inactives: at the highest dose activity, negative = inhibition, hits mostly inhibitors;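 also: Gal4-VP16 expression switched on by copper sulfate through the metallothionein promoter; % is scaled to controls: 0 for no effect and ±100 for the full control effect; nearly all actives have a fitted effect of over 50% in size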
ATXN viability – reduces viability in counter-screen for ATXN expression inhibitors; Potency, µM (top dose mostly 56.7 µM), most hits filed as cytotoxic; 0.49% of 400,000 active; AID 651635; S2 cells (HEK-293 line with an ATXN2-luciferase reporter) viability, CellTiter-Fluor protease fluorescence, 24 h; also: nearly all actives have a fitted effect of over 40% in size
RORg inh – ROR gamma (mouse) transcription inhibition. P51450. Drosophila S2 Gal4-RORgamma UAS-luciferase reporter, 20 h. Potency, µM (series often up to 53.6 µM), inactives show top-dose activity change, negative = inhibition, actives largely listed as inhibitors. 5.4% of 310,000 active. AID 2551; also: % is scaled to controls: 0 for no effect and ±100 for the full control effect; nearly all actives have a fitted effect of over 60% in size
Target sequence (P51450 whole entry, looked up, the tested form may be a part): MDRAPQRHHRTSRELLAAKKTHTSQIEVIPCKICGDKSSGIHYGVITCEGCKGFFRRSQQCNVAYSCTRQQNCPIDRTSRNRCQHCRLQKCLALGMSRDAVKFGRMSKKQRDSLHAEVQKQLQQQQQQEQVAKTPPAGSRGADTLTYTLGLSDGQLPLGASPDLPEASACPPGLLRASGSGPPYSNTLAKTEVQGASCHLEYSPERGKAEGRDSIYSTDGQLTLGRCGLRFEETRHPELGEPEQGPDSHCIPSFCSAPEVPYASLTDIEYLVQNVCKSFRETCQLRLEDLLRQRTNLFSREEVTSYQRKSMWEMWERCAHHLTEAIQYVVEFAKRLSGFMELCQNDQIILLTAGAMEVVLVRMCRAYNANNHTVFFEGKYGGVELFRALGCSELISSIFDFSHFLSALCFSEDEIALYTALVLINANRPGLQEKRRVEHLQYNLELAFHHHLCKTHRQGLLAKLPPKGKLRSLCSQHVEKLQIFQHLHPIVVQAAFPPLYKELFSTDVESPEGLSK
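Read-out: Photinus luciferase luminescence; inhibitors lower reporter signal. Insect Schneider cells with Gal4-ROR gamma fusion under metallothionein promoter, UAS reporter; 700 uM final copper sulfate induction, 20 hr, ambient temperature.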
TGFb inhibitor – inhibitors of TGF-b signaling; Potency, µM (top dose mostly 46.1 µM), inactives show top-dose activity, negative = inhibition, usual class: inhibitors; 1.2% of 410,000 active; AID 588855; HepG2 CAGA-GFP TGF-b/SMAD3 reporter, GFP fluorescence, 18 h; TGF-beta stimulated, 500 pg/mL final; also: % is scaled to controls: 0 for no effect and ±100 for the full control effect; nearly all actives have a fitted effect of over 65% in size
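Inhibition of TGF-beta-driven CAGA-GFP reporter expression in HEPG2 cells is measured by cellular GFP fluorescence after 18 h stimulation with 500 pg/mL recombinant TGF-beta in 1% FBS medium at 37 degrees C.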
An asterisk follows results filed as active; i = inactive; ? = inconclusive; . = not tested or not shown; [ ] = dose if it differs, or a comment. Hits are enriched below; roughly 6.3% of the tested compounds scored in any of these assays. Calls follow the shape of the dose curve; as a rule, active = well fitted curve in the direction sought with a large enough effect; inconclusive = small, poorly fitted or top-dose-only effect, or another doubt; inactive = no such curve, though single readings can be large; an effect the other way counts as inactive or inconclusive. Potency is read from the fitted curve at half-maximal effect.

SMILES	ATXN2 expr inh	HepG2 tox	Gal4-VP16 FLuc	ATXN viability	RORg inh	TGFb inhibitor
O=C(NNC(=O)c1ccc(Oc2cc(Cl)cc(Cl)c2)o1)c1ccccc1	.	-84%	?	?	-30%	20µM*
Oc1ccccc1C=Nc1cccc2ccccc12	.	-7%	-2%	i	-13%	-3%
O=C(Nc1cccc(S(=O)(=O)Nc2ccc(Cl)cc2)c1)c1ccc(Cl)nc1	?	-41%	3.2µM*	?	?	14µM*
COCCN(C(=S)Nc1cccc(C)c1)C(C)c1cccnc1 (stereo not drawn)	0%	4%	-4%	i	11µM*	4%
CCOc1ccc(C(=O)c2cn(Cc3ccc(Cl)cc3)c3cc(OC)c(OC)cc3c2=O)cc1	-7%	-28%	.	16µM*	.	?
O=C(C1CCC(Cn2c(=S)[nH]c3ccccc3c2=O)CC1)N1CCN(c2ccccc2)CC1 (stereo not drawn)	-24%	-41%	.	i	.	-8%
COc1cccc(N2C(N)=NC(N)=NC2(C)C)c1	18%	-42%	-2%	i	-9%	-4%
CCNC(=O)C1(C)CCCN(CCOc2ccc(Cl)cc2)C1 (stereo not drawn)	-15%	-7%	.	i	.	6%
Cc1cccc(-n2c(-c3csc(C)c3C)n[nH]c2=S)c1	4%	4%	11µM*	?	2.5µM*	-14%
N#Cc1c(NC(=O)c2ccccc2Cl)n(Cc2ccccc2)c2nc3ccccc3nc12	-39%	-27%	?	i	?	7.9µM*
O=C1ON=C(c2ccccc2)/C1=C/c1ccc(OS(=O)(=O)c2ccccc2)cc1	17%	-4%	3%	i	-10%	-7%
CCOC1(OCC)C(c2ccc(N)cc2)C(C#N)(C#N)C1(OCC)OCC (stereo not drawn)	16%	2%	7%	i	-3%	0%
CCOC(=O)c1sc(NC(=O)CSc2nc3ccccc3o2)c(C(=O)OCC)c1C	3%	1%	2µM*	i	3.2µM*	-1%
Cc1ccc(-n2nnc(-c3nccs3)n2)cc1	?	-56%	5.6µM*	i	4µM*	-38%
COc1cc(C(=O)/C=C/c2cccnc2)ccc1O	24%	-93%	?	i	10µM*	?
C=CCSc1n[nH]c2nc3c(c(=O)n12)C1(CCCC1)Cc1ccccc1-3	1%	-4%	11µM*	i	5.6µM*	3%
O=C1/C(=C/c2cccnc2)CC/C1=C\c1cccnc1	?	-13%	-18%	?	1%	7%
Cn1c(C(=O)NCc2ccc(F)cc2)cc2c(=O)n(C)c3ccccc3c21	0%	3%	.	i	.	10%
Cc1n[nH]c(C)c1CCCCOc1ccccc1F	-7%	-16%	?	i	?	-11%
CCn1cc2nc(SCc3cc(C)ccc3C)n(Cc3ccc(OC)cc3)c(=O)c2n1	-3%	-14%	.	i	.	-14%
O=C(N/N=C/c1ccc(Cl)cc1Cl)c1ccncc1	.	-19%	-14%	?	-27%	-10%
O=S(=O)(Cc1cc(N2CCOCC2)nc(-c2ccccn2)n1)c1ccccc1	-15%	-34%	-19%	i	16µM*	-27%
O=C(Nc1nccs1)c1ccc(S(=O)(=O)c2ccccc2)cc1	4%	13%	-11%	i	-38%	29%
COc1ccc(NC(=S)NCc2ccco2)cc1	12%	11%	?	i	11µM*	12%
COc1ccc(NC(=S)N(Cc2ccc(N(C)C)cc2)Cc2ccco2)cc1	-6%	-3%	20µM*	i	13µM*	-6%
SMILES	ATXN2 expr inh	HepG2 tox	Gal4-VP16 FLuc	ATXN viability	RORg inh	TGFb inhibitor
COc1ccc(-c2cc(-c3ccccc3)c(C#N)c(S(C)=O)n2)cc1 (stereo not drawn)	28µM*	-27%	?	?	?	-19%
COc1cccc(/C=N\n2c(C)nnc2C)c1OC	6%	-8%	-8%	i	-34%	-1%
COc1ccc(C23CC4CC(CC(C4)C2)C3)cc1C(=O)NCCN(C)C	.	16µM*	?	.	?	?
Oc1ccc(-c2cn3ccccc3n2)cc1O	.	-26%	-24%	i	-40%	3%
COc1ccc(Cl)cc1NC(=O)CSc1nnc(C)n2c1cc1occc12	.	0%	.	.	.	0%
Cc1nn2c(NCCN(C)C)c3c(nc2c1-c1ccccc1)CCCC3	-3%	-68%	0.45µM*	.	?	11µM*
S=c1[nH]nc(COc2ccccc2)n1/N=C/c1c(Cl)cccc1Cl	-7%	-4%	-29%	i	3.5µM*	-25%
COc1cccc(OC)c1C(=O)NC(=S)NNC(=O)[C@H]1C[C@@H]1c1ccccc1	3%	50%	-16%	i	4µM*	16%
Cn1c(/C(C#N)=C(\O)c2cc(Cl)sc2Cl)nc2ccccc21	0%	-32%	4.5µM*	i	4.5µM*	?
COc1ccc(-c2cn(-c3ccc(C)c(Cl)c3)c(=S)[nH]2)cc1OC	-34%	-15%	10µM*	i	?	0%
C[C@@H]1CCC[C@]2(C)CCCC[C@@]12O	.	.	2%	.	-26%	.
CN1CCN(C(=S)Nc2ccc(Oc3ccccc3)cc2)CC1	3%	-7%	0%	i	11µM*	-14%
CSc1ccccc1NC(=O)CN(C)CC(=O)NCC(=O)Nc1ccc(F)cc1	4%	16%	.	i	.	10%
COC(=O)C/C=C\[C@@H](C)[C@@H](/C=N\O[C@@H]1O[C@H](COC(C)=O)[C@@H](OC(C)=O)[C@H](OC(C)=O)[C@H]1OC(C)=O)NS(=O)(=O)c1ccc(C)cc1	.	.	-5%[10 µM]	.	-5%[10 µM]	.
NC1=N[C@H]2[C@H](CS[C@H]2CCCCC(=O)O)N1	12%[25.6 µM]	.	.	.	.	.
CC(=O)[C@]1(O)CCC2C3C=C(Cl)C4=CC(=O)C5CC5[C@@]4(C)C3CC[C@]21C (stereo partly drawn)	.	.	-4%	.	-8%	.
Clc1ccc(C2=NNC(=NCc3ccccc3)SC2)cc1	.	-27%	?	i	5µM*	-15%
